Measured values: PubChem BioAssay (Tox21)
Values without a mark were called inactive. Inconclusive results are not listed. Entries that show only a call come without a potency. The source made the active and inactive calls. Unless noted, calls come from the whole dose curve; as a rule, active = well fitted curve in the direction sought with a large enough effect in the repeat runs; inconclusive = weak or mixed curves; inactive = no such curve, though single readings can be large; an effect the other way counts as inactive or inconclusive. Non-standard residues stand in square brackets, D forms with d. Residues, ends and D or L forms follow the SMILES beside them. *: point of attachment. Sta = CC(C)C[C@H](N)[C@@H](O)CC(=O)O; Isovaleryl = CC(C)CC(=O)*

Experiments:
[1] = qHTS assay to identify small molecule HDAC inhibitors - cell viability counter screen (AID 1259365); note: series mostly up to about 92 µM; nearly all actives have a fitted effect of over 50% in size
How it was run: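 Luminescence from CellTiter-Glo, developed 30min at room temperature, reports viability of wild-type HCT-116 cells treated 2hr with compounds at 37 C and 5% CO2 after overnight plating.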

[2] = qHTS assay to identify small molecule agonists of the sonic hedgehog signaling (Shh) pathway - cell viability counter screen (AID 1259366); note: nearly all actives have a fitted effect of over 50% in size
How it was run: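 Cytotoxicity counter screen run in the same wells as the Shh reporter assay. NIH/3T3 cells carrying a Gli1 response element–driven luciferase were treated with DMSO-dissolved compounds for 24hr, and live-cell protease activity was measured with CellTiter-Fluor.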

[3] = qHTS assay to identify small molecule antagonists of the sonic hedgehog signaling (Shh) pathway - cell viability counter screen (AID 1259367); note: nearly all actives have a fitted effect of over 55% in size
How it was run: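 Seed 3T3 Gli1-Luc cells at 2,000 per well; incubate 4 hr; add compound in DMSO, then conditioned medium; incubate at 37C with 5% CO2; add CellTiter-Fluor after 23 hr; read fluorescence 1 hr later.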

[4] = qHTS assay to identify small molecule agonists of the sonic hedgehog signaling (Shh) pathway (AID 1259368; calls by dose curve; note: series mostly up to about 92 µM; nearly all actives have a fitted effect of over 15% in size)
How it was run: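 NIH/3T3-derived 3T3Gli1-Luc cells carrying a stably integrated Gli1 response element–firefly luciferase reporter were plated, left 4 hr at 37 C, then given compounds in DMSO for 24 hr. Luminescence was read 30 min after adding luciferase reagent.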

[5] = biological target: Estrogen receptor beta (Homo sapiens) (UniProt Q92731); experiment: qHTS assay to identify small molecule agonists of the estrogen receptor beta (ER-beta) signaling pathway (AID 1259377; active = well fitted activation curve with a large enough effect in the signal ratio in the repeat runs, not every such curve was filed as active; the % refers to the signal ratio)
How it was run: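 HEK293T ER-beta-UAS-bla; 2% charcoal-stripped FBS; cells pre-incubated 6 hr, compound 16 hr, 37C/5% CO2; LiveBLAzer B/G FRET substrate 2 h RT; fluorescence intensity read.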

[6] = biological target: Estrogen receptor beta (Homo sapiens) (UniProt Q92731); experiment: qHTS assay to identify small molecule antagonists of the estrogen receptor beta (ER-beta) signaling pathway (AID 1259378; active = well fitted inhibition curve with a large enough effect in the signal ratio in the repeat runs, not every such curve was filed as active; the % refers to the signal ratio)
How it was run: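 ER-beta-UAS-bla HEK293T cells in 2% charcoal-stripped FBS medium treated with compound plus 1nM final 17-beta-estradiol for 16 hr at 37C. Beta-lactamase reporter read by FRET substrate fluorescence after 2 hours at room temperature.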

[7] = qHTS assay to identify small molecule agonists of the androgen receptor (AR) signaling pathway in the presence of an antagonist - cell viability counter screen (AID 1259379); note: series mostly up to about 92 µM; nearly all actives have a fitted effect of over 25% in size
How it was run: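 MDA-kb2 human breast carcinoma cells (stable MMTV-luciferase, AR/GR responsive) were seeded 3,000 cells/well, pre-incubated 5 hr at 37C without CO2, then given 3.0uM nilutamide and compounds at 15 concentrations for 16 hr. Viability was read by CellTiter-Fluor fluorescence.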

[8] = biological target: Estrogen receptor (Homo sapiens) (UniProt P03372); experiment: qHTS assay to identify small molecule agonists of the estrogen receptor alpha (ER-alpha) signaling pathway in the presence of an antagonist (AID 1259383; calls by dose curve; note: top concentration of the series differs between compounds; nearly all actives have a fitted effect of over 15% in size)
How it was run: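 VM7Luc4E2 cells (endogenous full-length ER-alpha, 4×ERE-luciferase) were precultured 5 days in phenol red-free medium with 10% charcoal-stripped FBS, given 10.0nM ICI-182,780 (final), then treated with compounds at 15 concentrations for 22hr at 37C; luminescence read with ONE-Glo.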

[9] = qHTS assay to identify small molecule agonists or antagonists of the thyroid stimulating hormone receptor (TSHR) signaling pathway - wild type cell line counter screen (AID 1259384; calls by dose curve)
How it was run: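 Wild-type Hek293 cells, 800/well, 18 h at 37C, then compound with Ro20-1724 for 30 min RT. cAMP by HTRF (cAMP-d2/anti-cAMP cryptate), 1 h RT, fluorescence read. 15 concentrations, triplicates.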

[10] = biological target: Thyrotropin receptor (Homo sapiens) (UniProt P16473); experiment: qHTS assay to identify small molecule antagonists of the thyroid stimulating hormone receptor (TSHR) signaling pathway (AID 1259385; calls by dose curve; note: nearly all actives have a fitted effect of over 20% in size)
How it was run: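 TSHR-HEK293 cells (800/well) plated 18 h, then compounds with Ro20-1724 and TSH at 1.5 ng/mL final, 30 min at room temperature. cAMP quantified by HTRF (cAMP-d2/anti-cAMP-cryptate, 1 h); 15 concentrations in triplicate.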

[11] = qHTS assay to identify small molecule agonists of the estrogen receptor alpha (ER-alpha) signaling pathway in the presence of an antagonist - cell viability counter screen (AID 1259386);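 note: series mostly up to about 92 µM; cells exposed to compounds for 22 h at 37 °C before the viability read; nearly all actives have a fitted effect of over 30% in size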
How it was run: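 VM7Luc4E2 cells (endogenous full-length ER-alpha, 4×ERE-luciferase) were held 5 days in phenol red-free medium with 10% charcoal-stripped FBS, plated, then given 10.0nM ICI-182,780 and compounds at 15 concentrations for 22hr at 37C; viability read by CellTiter-Fluor fluorescence.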

[12] = biological target: Progesterone receptor (Homo sapiens) (UniProt P06401); experiment: qHTS assay to identify small molecule antagonists of the progesterone receptor (PR) signaling pathway (AID 1346795; active = well fitted inhibition curve with a large enough effect in the signal ratio in the repeat runs, not every such curve was filed as active; the % refers to the signal ratio; note: potency is the fitted concentration of half-maximal effect)
How it was run: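 Read-out is fluorescence from the LiveBLAzer B/G FRET substrate, cleaved by a UAS-controlled beta-lactamase in PR-UAS-bla HEK293T cells after 16 hr exposure to compound plus 1 nM promegestone (final), followed by 2 hr at room temperature.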

[13] = qHTS assay to identify small molecule antagonists of the progesterone receptor (PR) signaling pathway - cell viability counter screen (AID 1346798);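 note: HEK293T PR-UAS-bla cells stimulated with the agonist R5020; series mostly up to about 92 µM; nearly all actives have a fitted effect of over 50% in size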
How it was run: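 HEK293T PR-UAS-bla, 2% charcoal-stripped FBS; 4 hr pre-plate; cpd + R5020, 16 h 37C; LiveBLAzer read first; then CellTiter-Glo 30 min RT, luminescence.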

[14] = qHTS assay to identify small molecule antagonists of the TGF-beta/Smad signaling pathway - cell viability counter screen (AID 1346824); note: nearly all actives have a fitted effect of over 50% in size
How it was run: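 SBE-bla HEK 293T cells, incubated overnight, then compound plus 0.25 ng/mL TGF-beta1 (stock added) for 5 hr at 37 C. Viability was read in the same wells by CellTiter-Glo luminescence after 30 min at room temperature.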

[15] = qHTS assay to identify small molecule antagonists of the sonic hedgehog signaling (Shh) pathway (AID 1259369; calls by dose curve; note: nearly all actives have a fitted effect of over 45% in size)
How it was run: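 NIH/3T3-derived 3T3Gli1-Luc cells with stably integrated Gli1-Luc reporter were preincubated 4hr at 37 C, then given compounds in DMSO plus Shh conditioned medium and incubated 24hr. Firefly luciferase luminescence read after 30min reagent at room temperature.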

[16] = qHTS assay to identify small molecule antagonists of the estrogen receptor beta (ER-beta) signaling pathway - cell viability counter screen (AID 1259382); note: series mostly up to about 92 µM; nearly all actives have a fitted effect of over 55% in size
How it was run: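 ER-beta-UAS-bla HEK293T cells (2,000/well, 2% charcoal-stripped FBS) were pre-incubated 6 hr at 37C, then given compound plus 1nM final 17-beta-estradiol for 16 hr. Viability was read in the same wells by CellTiter-Glo luminescence after 30 min at room temperature.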

[17] = biological target: Progesterone receptor (Homo sapiens) (UniProt P06401); experiment: qHTS assay to identify small molecule agonists of the progesterone receptor (PR) signaling pathway (AID 1346784; calls by dose curve; note: nearly all actives have a fitted effect of over 30% in size)
How it was run: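 Beta-lactamase reporter read-out: after 16 hr compound treatment at 37C and a further 2 hr at room temperature with LiveBLAzer B/G FRET substrate, fluorescence was measured in PR-UAS-bla HEK 293T cells grown in 2% charcoal-stripped serum.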

[18] = qHTS assay to identify small molecule agonists of the progesterone receptor (PR) signaling pathway - cell viability counter screen (AID 1346799; calls by dose curve; note: nearly all actives have a fitted effect of over 45% in size)
How it was run: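 Luminescence from CellTiter-Glo, added after the beta-lactamase FRET read in the same wells, gave cytotoxicity in PR-UAS-bla HEK293T cells treated with compounds for 16 hr at 37C.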

[19] = qHTS assay to identify small molecule agonists of the estrogen receptor beta (ER-beta) signaling pathway - cell viability counter screen (AID 1259380); note: nearly all actives have a fitted effect of over 30% in size; note: potency is the fitted concentration of half-maximal effect
How it was run: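 ER-beta-UAS-bla HEK293T cells in medium with 2% charcoal-stripped FBS were preincubated 6 hr at 37C, dosed with compound in DMSO for 16 hr, then after the bla read, CellTiter-Glo was added for 30 min at room temperature; luminescence recorded.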

[20] = biological target: Androgen receptor (Homo sapiens) (UniProt P10275); experiment: qHTS assay to identify small molecule agonists of the androgen receptor (AR) signaling pathway in the presence of an antagonist (AID 1259381; calls by dose curve; note: nearly all actives have a fitted effect of over 15% in size)
How it was run: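 MDA-kb2 human breast carcinoma cells carrying an MMTV-luciferase reporter (AR- and GR-responsive) were treated with compounds at 15 concentrations plus 3.0uM final nilutamide for 16hr at 37C without CO2; luminescence was read after ONE-Glo addition.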

Sequence of Thyrotropin receptor (Homo sapiens) (P16473 whole entry, looked up): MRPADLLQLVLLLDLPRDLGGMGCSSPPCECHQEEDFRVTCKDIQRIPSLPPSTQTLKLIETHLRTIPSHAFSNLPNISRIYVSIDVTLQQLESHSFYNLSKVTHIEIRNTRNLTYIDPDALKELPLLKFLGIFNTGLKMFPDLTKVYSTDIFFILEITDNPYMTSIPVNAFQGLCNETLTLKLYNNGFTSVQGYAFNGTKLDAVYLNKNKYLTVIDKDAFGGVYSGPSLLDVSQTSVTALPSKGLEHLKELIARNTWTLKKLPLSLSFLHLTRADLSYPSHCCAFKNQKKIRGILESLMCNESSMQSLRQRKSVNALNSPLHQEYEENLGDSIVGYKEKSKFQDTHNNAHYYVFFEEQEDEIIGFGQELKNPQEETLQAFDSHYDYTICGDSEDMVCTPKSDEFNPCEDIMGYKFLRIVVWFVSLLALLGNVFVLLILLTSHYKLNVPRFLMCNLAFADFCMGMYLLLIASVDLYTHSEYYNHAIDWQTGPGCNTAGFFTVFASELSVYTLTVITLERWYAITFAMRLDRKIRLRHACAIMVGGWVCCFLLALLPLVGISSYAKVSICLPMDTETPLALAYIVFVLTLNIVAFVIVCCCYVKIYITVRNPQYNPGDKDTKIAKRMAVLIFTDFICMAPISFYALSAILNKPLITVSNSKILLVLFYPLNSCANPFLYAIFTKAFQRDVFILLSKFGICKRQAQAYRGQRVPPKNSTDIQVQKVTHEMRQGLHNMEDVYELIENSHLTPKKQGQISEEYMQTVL
Sequence of Estrogen receptor beta (Homo sapiens) (Q92731 whole entry, looked up): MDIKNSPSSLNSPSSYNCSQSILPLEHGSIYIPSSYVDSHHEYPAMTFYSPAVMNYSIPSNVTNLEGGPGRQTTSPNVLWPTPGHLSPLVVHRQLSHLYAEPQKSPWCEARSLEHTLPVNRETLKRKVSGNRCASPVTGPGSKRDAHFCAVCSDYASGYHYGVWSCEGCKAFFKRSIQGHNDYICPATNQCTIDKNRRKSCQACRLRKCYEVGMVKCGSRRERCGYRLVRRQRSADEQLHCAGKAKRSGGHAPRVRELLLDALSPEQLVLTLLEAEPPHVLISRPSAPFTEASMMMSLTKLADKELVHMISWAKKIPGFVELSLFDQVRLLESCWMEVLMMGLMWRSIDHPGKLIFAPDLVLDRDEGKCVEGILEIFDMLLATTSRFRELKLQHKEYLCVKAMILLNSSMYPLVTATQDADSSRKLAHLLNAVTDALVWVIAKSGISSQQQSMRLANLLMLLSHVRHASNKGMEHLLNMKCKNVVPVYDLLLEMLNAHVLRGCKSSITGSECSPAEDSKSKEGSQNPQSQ
Sequence of Estrogen receptor (Homo sapiens) (P03372 whole entry, looked up): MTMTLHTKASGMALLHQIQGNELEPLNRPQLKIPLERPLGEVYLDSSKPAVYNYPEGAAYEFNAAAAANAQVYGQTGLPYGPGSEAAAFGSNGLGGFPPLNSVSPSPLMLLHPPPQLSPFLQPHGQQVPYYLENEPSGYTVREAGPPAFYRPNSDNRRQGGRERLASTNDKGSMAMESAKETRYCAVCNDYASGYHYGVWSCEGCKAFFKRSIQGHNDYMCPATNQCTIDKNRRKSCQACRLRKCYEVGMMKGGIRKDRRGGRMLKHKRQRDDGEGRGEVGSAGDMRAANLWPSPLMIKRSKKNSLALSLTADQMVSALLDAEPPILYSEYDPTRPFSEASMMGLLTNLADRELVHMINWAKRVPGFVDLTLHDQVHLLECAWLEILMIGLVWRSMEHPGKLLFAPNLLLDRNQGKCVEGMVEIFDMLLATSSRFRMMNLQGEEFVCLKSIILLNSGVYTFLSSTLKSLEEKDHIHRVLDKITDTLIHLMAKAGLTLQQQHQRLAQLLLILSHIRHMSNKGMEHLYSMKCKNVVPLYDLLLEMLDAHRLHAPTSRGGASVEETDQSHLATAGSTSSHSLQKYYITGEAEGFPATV
Sequence of Androgen receptor (Homo sapiens) (P10275 whole entry, looked up): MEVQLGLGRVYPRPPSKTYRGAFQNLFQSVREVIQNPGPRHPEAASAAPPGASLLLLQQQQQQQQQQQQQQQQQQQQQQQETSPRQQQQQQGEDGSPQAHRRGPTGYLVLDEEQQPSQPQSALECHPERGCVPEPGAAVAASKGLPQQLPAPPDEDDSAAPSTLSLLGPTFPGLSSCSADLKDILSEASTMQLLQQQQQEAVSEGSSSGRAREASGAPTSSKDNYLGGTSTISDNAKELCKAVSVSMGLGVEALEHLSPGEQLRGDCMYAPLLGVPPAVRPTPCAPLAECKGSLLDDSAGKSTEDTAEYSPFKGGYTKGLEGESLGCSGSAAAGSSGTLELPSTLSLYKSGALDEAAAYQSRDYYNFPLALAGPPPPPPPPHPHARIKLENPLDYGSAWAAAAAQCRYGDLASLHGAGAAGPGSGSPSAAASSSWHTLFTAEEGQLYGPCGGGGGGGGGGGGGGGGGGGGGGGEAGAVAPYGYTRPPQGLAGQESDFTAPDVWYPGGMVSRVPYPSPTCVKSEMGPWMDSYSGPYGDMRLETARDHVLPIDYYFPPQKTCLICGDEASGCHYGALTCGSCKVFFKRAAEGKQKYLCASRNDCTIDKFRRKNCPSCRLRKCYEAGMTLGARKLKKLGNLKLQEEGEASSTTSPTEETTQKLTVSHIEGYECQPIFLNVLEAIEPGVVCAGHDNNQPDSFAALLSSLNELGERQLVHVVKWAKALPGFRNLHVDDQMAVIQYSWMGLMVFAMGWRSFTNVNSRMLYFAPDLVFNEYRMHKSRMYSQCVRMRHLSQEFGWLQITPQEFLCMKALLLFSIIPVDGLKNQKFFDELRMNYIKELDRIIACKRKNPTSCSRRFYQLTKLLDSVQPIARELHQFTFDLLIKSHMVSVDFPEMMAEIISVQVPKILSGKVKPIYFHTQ
Sequence of Progesterone receptor (Homo sapiens) (P06401 whole entry, looked up): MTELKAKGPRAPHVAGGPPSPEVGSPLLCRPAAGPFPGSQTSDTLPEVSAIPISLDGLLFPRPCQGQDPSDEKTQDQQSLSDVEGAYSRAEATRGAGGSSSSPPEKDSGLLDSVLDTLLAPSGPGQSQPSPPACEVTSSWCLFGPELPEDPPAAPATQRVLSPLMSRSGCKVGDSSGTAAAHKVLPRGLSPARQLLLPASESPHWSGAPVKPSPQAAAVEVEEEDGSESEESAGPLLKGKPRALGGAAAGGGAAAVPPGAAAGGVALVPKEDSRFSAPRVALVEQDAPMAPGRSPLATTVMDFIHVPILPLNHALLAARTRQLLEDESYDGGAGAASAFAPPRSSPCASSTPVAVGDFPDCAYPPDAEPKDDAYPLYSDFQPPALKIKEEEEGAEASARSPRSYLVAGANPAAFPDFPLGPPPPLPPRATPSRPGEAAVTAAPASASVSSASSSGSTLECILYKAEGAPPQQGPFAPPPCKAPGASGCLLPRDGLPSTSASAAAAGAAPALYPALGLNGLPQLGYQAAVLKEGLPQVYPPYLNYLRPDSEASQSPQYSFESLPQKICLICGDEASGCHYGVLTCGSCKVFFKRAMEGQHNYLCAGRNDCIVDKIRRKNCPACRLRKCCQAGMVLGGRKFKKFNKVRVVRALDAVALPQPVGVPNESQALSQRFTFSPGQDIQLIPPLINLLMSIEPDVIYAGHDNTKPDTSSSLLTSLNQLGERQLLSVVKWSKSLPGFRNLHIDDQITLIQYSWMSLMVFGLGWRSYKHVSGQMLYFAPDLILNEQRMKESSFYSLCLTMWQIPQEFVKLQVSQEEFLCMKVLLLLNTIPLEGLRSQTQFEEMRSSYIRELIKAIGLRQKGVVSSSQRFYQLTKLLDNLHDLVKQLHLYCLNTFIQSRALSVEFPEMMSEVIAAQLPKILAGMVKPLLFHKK

| SMILES | outcome [1] | outcome [2] | outcome [3] | outcome [4] | Potency [5] | outcome [6] | outcome [7] | Potency [8] | outcome [9] | outcome [10] | outcome [11] | Potency [12] | outcome [13] | outcome [14] | Potency [15] | outcome [16] | Potency [17] | Potency [18] | Potency [19] | outcome [20] |
| --- | --- | --- | --- | --- | --- | --- | --- | --- | --- | --- | --- | --- | --- | --- | --- | --- | --- | --- | --- | --- |
| OCCC(F)(F)C(F)(F)C(F)(F)C(F)(F)C(F)(F)C(F)(F)F | inactive | inactive | inactive | inactive | inactive | inactive | inactive | inactive | inactive | inactive | inactive | inactive | inactive | inactive |  |  |  |  |  |  |
| CCCCCCCCCCCCCC(=O)OCC | inactive | inactive | inactive | inactive |  |  | inactive | inactive | inactive | inactive | inactive | inactive | inactive | inactive | inactive | inactive | inactive | inactive |  |  |
| Cc1ccc(S(=O)(=O)NC(=O)NN2CC3CCCC3C2)cc1 (stereo not drawn) | inactive | inactive | inactive | inactive |  |  | inactive | inactive | inactive | inactive | inactive |  | inactive | inactive | inactive |  | inactive |  | inactive |  |
| COc1cc(NS(=O)(=O)c2ccc(N)cc2)ncn1 | inactive | inactive | inactive | inactive |  |  | inactive |  | inactive | inactive | inactive |  | inactive | inactive | inactive | inactive | inactive | inactive |  |  |
| CCCCOCCCC | inactive | inactive | inactive | inactive |  |  | inactive | inactive | inactive | inactive | inactive | inactive | inactive | inactive |  | inactive | inactive | inactive | inactive |  |
| CC(=O)c1ccc2ccc3ccccc3c2c1 | inactive | inactive | inactive | inactive |  |  | inactive | inactive | inactive | inactive | inactive | 9.63 µM (active) |  | inactive | inactive | inactive |  |  |  |  |
| CC(C)=CCC/C(C)=C\C#N | inactive | inactive | inactive | inactive |  |  | inactive | inactive | inactive | inactive | inactive | inactive |  | inactive | inactive | inactive | inactive |  |  |  |
| CN(C)c1cc(NC(=O)CNC(C)(C)C)c(O)c2c1C[C@H]1C[C@H]3[C@H](N(C)C)C(=O)C(C(N)=O)=C(O)[C@@]3(O)C(=O)C1=C2O | inactive | inactive |  | inactive | inactive | inactive | inactive | inactive | inactive |  | inactive | inactive | inactive | inactive | inactive | inactive | inactive | inactive | inactive | inactive |
| O=C1Nc2ccccc2C1=O | inactive | inactive | inactive | inactive | inactive | inactive | inactive |  | inactive | inactive | inactive | inactive |  | inactive |  | inactive | inactive | inactive |  |  |
| COc1cc(OC)cc(OC)c1 | inactive | inactive |  | inactive | inactive | inactive | inactive | inactive |  |  | inactive | inactive | inactive | inactive | inactive | inactive |  | inactive | inactive | inactive |
| CN(C)CCC[C@@]1(c2ccc(F)cc2)OCc2cc(C#N)ccc21 | inactive | inactive | inactive | inactive |  |  | inactive | inactive | inactive | inactive | inactive | inactive |  | inactive |  |  |  |  | 2.98 µM (active) |  |
| Cc1ccc(OC(=O)CC(C)C)cc1 | inactive | inactive | inactive | inactive |  |  | inactive | inactive | inactive | inactive | inactive | inactive | inactive | inactive | inactive |  | inactive | inactive | inactive |  |
| C=CC(=O)OCCOCCOCC | inactive | inactive | inactive | inactive | inactive | inactive | inactive |  |  |  | inactive |  | inactive | inactive |  | inactive | inactive | inactive | inactive |  |
| CC(C)CC(=O)N[C@H](C(=O)N[C@H](C(=O)N[C@@H](CC(C)C)[C@@H](O)CC(=O)N[C@@H](C)C(=O)N[C@@H](CC(C)C)[C@@H](O)CC(=O)O)C(C)C)C(C)C (Isovaleryl-VV[Sta]A[Sta]-OH) | inactive | inactive | inactive | inactive |  |  | inactive |  | inactive | inactive | inactive |  | inactive | inactive | inactive | inactive |  | inactive |  |  |
| NS(=O)(=O)c1cc2c(cc1C(F)(F)F)NCNS2(=O)=O | inactive | inactive | inactive | inactive |  |  | inactive | inactive | inactive | inactive | inactive | inactive | inactive | inactive | inactive | inactive | inactive |  |  |  |
| COC(=O)N/N=C/c1c[n+]([O-])c2ccccc2[n+]1[O-] | inactive | inactive | inactive | inactive |  |  | inactive | inactive | inactive |  | inactive | inactive | inactive | inactive | inactive |  |  |  | inactive |  |
| NNC(=O)CCCCC(=O)NN | inactive | inactive | inactive | inactive |  |  | inactive | inactive |  |  | inactive | inactive | inactive | inactive | inactive | inactive | inactive | inactive |  |  |
| CC(CN1CC(=O)NC(=O)C1)N1CC(=O)NC(=O)C1 (stereo not drawn) | inactive | inactive | inactive | inactive | inactive | inactive | inactive | inactive |  |  | inactive | inactive | inactive | inactive |  | inactive |  | inactive | inactive | inactive |
